Assay results as given in PubChem BioAssay AID1508600 (Functional Genomics Laboratory (NCATS/FGL), 2020).
The whole screen tested about 53,000 sequences, of which about 3,700 (7%) were called active.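 Rule for the calls: active = gene knockdowns whose robust z-score for IL-1 alpha signal is at least 2 or at most -2, so actives lie on both sides; inactive = the rest.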 The sample as a whole holds a higher share of actives than the screen did.

Assay: Components of the Cytosolic LPS Sensing Pathway: Gene Identification via Genome-wide siRNA Screen;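 note: robust z of the log signal after scaling to non-targeting control siRNA wells of the plate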
Details: RAW264.7 macrophages, IL-1a HTRF, actives lie on both sides, screened at 100 nM (by protocol), cells primed 5 h with Pam3CSK4 first
Summary of the method: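 Using IL-1a HTRF as read-out, the screen measured release from RAW264.7 cells after 48h siRNA knockdown (100 nM), 5 h Pam3CSK4 priming and 24 h cytosolic LipidA. Values were expressed relative to negative-control wells as robust z-scores.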

Sequence	z-score
GGAGCUCAUAGACCAGCUUTT against Necab3	0.371 (inactive)
GGGAGAGUAAUGUGGACAUTT against Slc37a2	3.86 (active)
GCUCCUGUGAUUGAUGCAGTT against Dync1h1	0.528 (inactive)
GGAGAAGGAUGAAGACGGATT against Map1lc3a	0.397 (inactive)
GGAAUUUAGAAAAUGUGACTT against Vmn1r227	-2.67 (active)
GCAUAUGAUGGUCCUUACCTT against Cox6b1	0.019 (inactive)
GCUUAUGCCAGUCUGUCAUTT against Hax1	-0.206 (inactive)
GGAGCUGCUAUGUACACAUTT against Bptf	0.364 (inactive)
GGACAAUCCGAACAUCAAATT against Sval1	-0.403 (inactive)
GGCCUUCGAAAUAAUUCUGTT against Ppp1r14d	-0.605 (inactive)
GGUUCUAAAACUUAACAAGTT against Brf2	2.7 (active)
GCUUCCUAACCAGGUUUGATT against 4430402I18Rik	2.1 (active)
GGAGUCUUCUCAAUUUGACTT against Olfr1105	-0.617 (inactive)
GCACAAACUUAUGCUCUUUTT against Klrc3	-1.76 (inactive)
UUAGCCACUCAUUGUUCCATT against Olfr1303	-0.133 (inactive)
CCUACGAGGAUACUUACAATT against Kif18b	2.81 (active)
GGUUGCUAGUGCUAAGGACTT against Pdlim2	0.245 (inactive)
GGUGGUAGAACUGUUAAAATT against Klc2	0.311 (inactive)
GGUUUUAAUUGUUCAGACGTT against Lrrtm3	0.35 (inactive)
CCUACAGUACUUCAAGCGGTT against Hip1	-1.37 (inactive)
GGAAAGAAGAAAUGAGAAGTT against Gm9871	-1.57 (inactive)
GUUAUAGCGGCGAAGGUGUTT against Maml3	1.02 (inactive)
GCUAUGUGGACGUGACCUATT against Chrnb4	-0.739 (inactive)

Sequence	z-score
GCCAUCGAUACCACAACACTT against Slfn8	-1.61 (inactive)
GGAAUUUUGGUAGGUUUUATT against Tlcd4	1.36 (inactive)
GGACAGUUUAAGGACAACATT against Morn2	0.18 (inactive)
GGAGGUAGAAAUAAAUACUTT against Sva	2.01 (active)
GGAAUAAAGCUCAUCUACGTT against Slc43a2	2.09 (active)
GCACGCUAUUGGCUAUGAGTT against BC052040	-0.0182 (inactive)
GCAAGAAGCCUGCCAAUAUTT against Etd	2.05 (active)
GGACUGUUUGGAUUGCAUATT against Dock7	0.891 (inactive)
CCCUCUGGAUGGAUCUUCATT against Fbp2	-1.3 (inactive)
CCUAAGUUCCUGAAAAUAUTT against Epha5	-0.454 (inactive)
GGUGCUAAGCAUGAAGCCUTT against Stk16	-1.01 (inactive)
GGCGCAGUAUCACAGUCUUTT against Tle1	1.02 (inactive)
GGGCCUAUCUGAAAGUUUATT against Nrm	-0.262 (inactive)
GGAAUGCAUGCUAAUUCAGTT against Thsd1	1.1 (inactive)
GCUUUGUUUGAAAAUGCGATT against Nrde2	-0.66 (inactive)
GGACUUUAAAUGCAAUAUCTT against Trps1	-0.567 (inactive)
GGUGCUGGCAACCUUUUGUTT against Masp1	0.16 (inactive)
GGUGGAGAACCAUAUCACATT against Abcg4	0.105 (inactive)
GCGGUUAUAAUGGGACCAUTT against Kif15	3.21 (active)
CCACUGAAGGAAGUUCGCUTT against Amer2	0.21 (inactive)
GGCGGCACGUUCACCUAAATT against Rnps1	1.86 (inactive)
GCCGAUAGCAUAGACAGUGTT against Kansl2	0.6 (inactive)
GGAAAUCCAUGAGAAGGUGTT against Ctbp2	0.732 (inactive)

Sequence	z-score
CGACAAUGCCAUCGAUUCGTT against Sdc3	0.0399 (inactive)
CCCAAAACGGUAGCUUAAGTT against Rcc1	-0.0143 (inactive)
GCCUGGUAGUUAGUCAGAATT against Klf11	2.4 (active)
GCAGGAACGUGAGGACCAUTT against Snip1	0.842 (inactive)
GGAGAUCAGCAGUUCAUUUTT against Csprs	-1.66 (inactive)
GGAGGAAUACCAGGAAUACTT against Sncb	0.33 (inactive)
GGUCCUACUAUAACCUGCGTT against Gdf3	-0.103 (inactive)
GGAAACAGCAUCAUCAUGUTT against Snrpg	-2.28 (active)
GGAUAUCGUUGUUUCUGAGTT against Lmbr1	-1 (inactive)
GCGGAGUGUGAAACACUGATT against Ccdc32	0.842 (inactive)
GGAACACCACCUUAGAGAUTT against Hnrnpa2b1	1.52 (inactive)
GCAAAGGACCUAAUUUAUUTT against Ehd4	1.13 (inactive)
GGUAUUUAUCUGAAUCUGATT against Dennd2c	0.668 (inactive)
GGUCAUAGAUGAGCUUAGUTT against Appl1	-0.763 (inactive)
GCUAGAUAUCCGGAACCAATT against Ndufv3	-0.752 (inactive)
GCCGGAGUGCACAAUCAAATT against Rarres2	0.908 (inactive)
GGUCUUAAUCUCAGGAUGATT against Car5a	-0.294 (inactive)
GCUUACAUUAAAGGAUAUGTT against Rab5c	2.17 (active)
GCCAGUCCUGAUAGCAUCATT against Rhox6	-3.2 (active)
UCGAUAGCCUCAAUCAGCATT against Zfp58	-1.99 (inactive)
GGAAGAUGGGCAAGAUGAUTT against Sash3	-0.183 (inactive)
GGAGUCAACUUGUGAGGGUTT against Lrp8	-0.48 (inactive)
GCUUUAGGUAUGGUCCUAATT against A430072C10Rik	1.23 (inactive)
